Results on 47 molecules are retold here after PubChem BioAssay (NCATS).

Usually viability stands for a read-out of living cells in per cent, often relative to untreated cells.

Structures are written as SMILES. Records with an inconclusive call do not appear. A number with no mark means an inactive call. Activity calls are given as the source filed them. Unless noted, calls come from the whole dose curve; as a rule, active = well fitted curve in the direction sought with a large enough effect; inconclusive = small, poorly fitted or top-dose-only effect, or another doubt; inactive = no such curve, though single readings can be large; an effect the other way counts as inactive or inconclusive.

For assay [1], the target named is Aldehyde dehydrogenase, mitochondrial (Homo sapiens) (UniProt P05091). Kind of assay: qHTS for Inhibitors of the Aldehyde Dehydrogenase Family (ALDH2) Confirmatory screens (AID 2061303; active = well fitted inhibition curve with a large enough effect; title and protocol of this record describe different tests; note: nearly all actives have a fitted effect of over 45% in size; note: potency is the fitted concentration of half-maximal effect).
The target is the same in assay [2]. Nature of the assay: qHTS for Inhibitors of the Aldehyde Dehydrogenase Family (ALDH2) Validation screens (AID 2061302; active = well fitted inhibition curve with a large enough effect; title and protocol of this record describe different tests; note: potency is the fitted concentration of half-maximal effect). On the technique in general: Quantitative high-throughput screening tests each substance at several concentrations.
Assay [3] is described as follows: BET inhibitor-based combinations targeting novel dependencies in MECOM-rearranged (r) AML: SET-2 cell line (AID 2202231).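 For viability: plate controls were DMSO treated cells for no effect and wells without cells for full effect.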 Note: nearly all actives have a fitted effect of over 35% in size. Note: potency is the fitted concentration of half-maximal effect. To be noted: SET-2 AML cells viability, CellTiter-Glo luminescence, 48 h; viability: active compounds read low, concentration not given here. Put shortly:
(§1)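 Luminescent ATP readout (CellTiter-Glo) after 48 hr drug exposure gives viability. Curves span 11 concentrations and are normalized to DMSO and empty wells. Activity is reported as area under the curve and its Z-transform within each cell line.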

Assay [4] can be described thus: BET inhibitor-based combinations targeting novel dependencies in MECOM-rearranged (r) AML: OCI-AML3 cell line (AID 2202232). Note: nearly all actives have a fitted effect of over 35% in size. Note: potency is the fitted concentration of half-maximal effect. To be noted: Potency: OCI-AML3 viability. Put shortly:
as §1

Assay [5] is described as follows: BET inhibitor-based combinations targeting novel dependencies in MECOM-rearranged (r) AML: HNT-34 cell line (AID 2202234). Note: nearly all actives have a fitted effect of over 35% in size. Note: potency is the fitted concentration of half-maximal effect. In a few lines:
(§2)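 Luminescent ATP readout (CellTiter-Glo, 15 min at room temperature) after 48 hr drug exposure gave viability. Dose-response curves, normalized to DMSO and empty-well controls, were summarized as area under the curve and its mean-centred Z-score.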

The nature of assay [6]: BET inhibitor-based combinations targeting novel dependencies in MECOM-rearranged (r) AML: AML-191 cell line (AID 2202236; note: nearly all actives have a fitted effect of over 35% in size; note: potency is the fitted concentration of half-maximal effect). In a few lines: as §1
A short description of assay [7]: BET inhibitor-based combinations targeting novel dependencies in MECOM-rearranged (r) AML: AML-194 cell line (AID 2202237;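 note: plate controls were vehicle wells for no effect and wells without cells for full effect; nearly all actives have a fitted effect of over 40% in size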). In a few lines: as §1
Assay [8] can be described thus: BET inhibitor-based combinations targeting novel dependencies in MECOM-rearranged (r) AML: MV-4-11 cell line (AID 2202233). Note: nearly all actives have a fitted effect of over 45% in size. Note: potency is the fitted concentration of half-maximal effect. Put shortly: as §2
The nature of assay [9]: BET inhibitor-based combinations targeting novel dependencies in MECOM-rearranged (r) AML: UCSD-AML1 cell line (AID 2202235). Note: nearly all actives have a fitted effect of over 40% in size. Note: potency is the fitted concentration of half-maximal effect. Put shortly: as §2
The target in assay [10] is Retinaldehyde dehydrogenase 3 (Homo sapiens) (UniProt P47895). Kind of assay: qHTS for Inhibitors of the Aldehyde Dehydrogenase Family (ALDH1A3) Confirmatory screens (AID 2061311). Note: nearly all actives have a fitted effect of over 60% in size. Note: potency is the fitted concentration of half-maximal effect.
For assay [11] the target is unchanged. Kind of assay: qHTS for Inhibitors of the Aldehyde Dehydrogenase Family (ALDH1A3) Validation screen (AID 2061312). Note: % is set by controls: 0 for no effect and ±100 for the full control effect; nearly all actives have a fitted effect of over 45% in size.
The nature of assay [12]: qHTS for Inhibitors of the Aldehyde Dehydrogenase Family (ALDH1A2, ALDH1A3, ALDH2, ALDH3A1) (AID 2061307). For Potency: test system not described further here; potency is the fitted concentration of half-maximal effect. Note: nearly all actives have a fitted effect of over 50% in size.
The target in assay [13] is Aldehyde dehydrogenase, mitochondrial (Homo sapiens) (UniProt P05091). Kind of assay: qHTS for Inhibitors of the Aldehyde Dehydrogenase Family (ALDH2) Primary screen (AID 2061308).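 Note: plate controls were vehicle for no effect and reference inhibitor for full effect; nearly all actives have a fitted effect of over 55% in size.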
Assay [14] addresses Retinal dehydrogenase 2 (Homo sapiens) (UniProt O94788). Kind of assay: qHTS for Inhibitors of the Aldehyde Dehydrogenase Family (ALDH1A2) Confirmation screens (AID 2061314). Note: nearly all actives have a fitted effect of over 65% in size. Note: potency is the fitted concentration of half-maximal effect.
Assay [15] deals with Retinaldehyde dehydrogenase 3 (Homo sapiens) (UniProt P47895). Nature of the assay: qHTS for Inhibitors of the Aldehyde Dehydrogenase Family (ALDH1A3) Primary screen (AID 2061315).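 Note: plate controls were DMSO vehicle for no effect and reference inhibitor for full effect.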

Regarding `Cc1nn(CC(=O)N[C@H](C)c2ccccc2)c(=O)n1-c1ccc2c(c1)OCO2`, the Potency entry in assay [1] is “inactive”.

With `Fc1ccc(-c2csc(-c3nc(-c4ccc(Br)s4)cs3)n2)cc1`, the Potency entry in assay [1] was “inactive”.

`CCOc1ccc(-c2csc(-c3nc(-c4ccc(Br)s4)cs3)n2)cc1`: the Potency entry in [1] is “inactive”.

Turning to `O=C1C(=O)N(C2CCN(C(=O)c3ccc(F)cc3)CC2)CCN1Cc1ccc(F)cc1`, the Potency result in assay [1] was “inactive”.

For `N[C@@H](Cc1ccc(O)c(O)c1)C(=O)O`, the Potency entry in assay [2], in assay [4], in assay [5], in assay [6] and in [7] was “inactive” each time. Also, the viability in [3] is 105%.

With `CC(=O)[C@]1(O)Cc2c(O)c3c(c(O)c2[C@@H](O[C@H]2C[C@H](N)[C@H](O)[C@H](C)O2)C1)C(=O)c1ccccc1C3=O`, in assay [2], the Potency entry is “inactive”. Also, the Potency in assay [3] is 468 nM (active); in assay [4] it was 186 nM (active); in assay [8], 66.1 nM (active); in assay [5] it was 186 nM (active); in assay [9], 148 nM (active); in assay [6] it was 186 nM (active).

Regarding `NCCCC(N)(C(=O)O)C(F)F` (configuration not stated), the Potency entry in assay [2], in [4], in assay [8], in [5], in assay [9] and in assay [6] was “inactive” in each case. In assay [7], the Potency result is “inactive”. Moreover, in [3], the viability was 102%.

With `CCNCc1ccc(-c2ccccc2)o1`, in [1], the Potency result is “inactive”.

`COc1cc2c(c(OC)c1OC)-c1ccc(OC)c(=O)cc1[C@@H](NC(C)=O)CC2`: the Potency entry in assay [2] is “inactive”. Besides, the Potency in [3] is 66.1 nM (active); in [4], 29.5 nM (active); in [9] it was 41.7 nM (active); in [6], 33.2 nM (active).

With `Cc1ccc(CNS(=O)(=O)c2ccc(-c3cc(C(F)(F)F)on3)s2)cc1`, the Potency entry in assay [1] was “inactive”.

In the case of `CN(C)CCOC(c1ccccc1)c1ccccc1`, the Potency result in [2], in assay [4], in [8], in [5], in assay [9] and in assay [6] was “inactive” in each case. Further, the Potency result in assay [7] is “inactive”. The viability in assay [3] is 105%.

For `CCN(CC)S(=O)(=O)c1ccc2c(c1)N(CC(=O)Nc1cccc(C#N)c1)C(=O)CO2`, the Potency result in assay [1] is “inactive”.

Consider `CN(Cc1ccc(F)cc1)c1ccc2ncc(Nc3ccc4c(c3)OCO4)n2n1`, for which the Potency in assay [1] is 22400 nM (active).

On to `CCN1C(=O)c2ccccc2S(=O)c2ccc(C(=O)N3CCN(c4ccccc4)CC3)cc21` (configuration not stated), for which, in [1], the Potency entry is “inactive”.

`CCN(CC)S(=O)(=O)c1ccc2c(c1)N(CC(=O)Nc1ccc(OC)cc1)C(=O)CS2`: in [1], the Potency entry was “inactive”.

`Cn1c(=O)oc2cc(S(=O)(=O)CCC(=O)N3CCN(c4cccc(Cl)c4)CC3)ccc21`: the Potency entry in assay [1] was “inactive”.

On to `Cc1nnc(-c2cc(-c3ccc(CO)cc3)ccn2)n1Cc1ccccc1`, for which the Potency entry in assay [1] is “inactive”.

For the molecule `COCc1cccc(-c2ccc3c(n2)c(=O)ncn3Cc2ccccc2)c1`, the Potency entry in assay [1] is “inactive”.

With `CN(CC(=O)Nc1cccc(F)c1)S(=O)(=O)c1ccc2c(c1)n(C)c(=O)c(=O)n2C`, in assay [1], the Potency result was “inactive”.

For `COc1ccc(-c2noc(CC(=O)Nc3ccc(C)c(F)c3)n2)cc1`, the Potency entry in [1] was “inactive”.

For `Cn1c(=O)c(=O)n(C)c2cc(S(=O)(=O)N3CCN(c4ccccc4)CC3)ccc21`, the Potency entry in assay [1] was “inactive”.

In the case of `COCCC1(NC(=O)c2ccccc2)CCN(S(=O)(=O)c2ccc(C#N)cc2)CC1`, in [1], the Potency result is “inactive”.

Take `COc1ccc2ccc(OCc3nc(C(=O)N(C)CC(C)O)co3)cc2c1` (configuration not stated): the Potency entry in assay [1] is “inactive”.

`CCOc1ccc(NC(=O)c2nnn(-c3ccc(F)c(Cl)c3)c2C)cc1`: the Potency entry in assay [1] is “inactive”.

As to `O=C(CNC(=O)c1ccc(-c2cccc(C(F)(F)F)c2)cc1)NCc1ccccc1`, the Potency result in assay [1] is “inactive”.

In the case of `Cc1ccc(CNC(=O)c2ccc(-c3ccc(N4CCCCC4)nc3)cc2)o1`, in assay [1], the Potency entry was “inactive”.

For `CCN1C(=O)c2ccccc2S(=O)c2ccc(C(=O)NCc3ccc(C)cc3)cc21` (configuration not stated), the Potency result in [1] was “inactive”.

Turning to `C[C@H](Cc1ccc(O)c(O)c1)[C@@H](C)Cc1ccc(O)c(O)c1`, the Potency in assay [2] is 15800 nM (active); in assay [4], 3320 nM (active); in [8] it was 2950 nM (active); in assay [5], 8330 nM (active); in assay [6] it was 11800 nM (active).

Regarding `CCc1ccc(NC(=O)COCc2cc(-c3ccc(F)cc3)on2)cc1`, the Potency entry in assay [1] was “inactive”.

Consider `O=c1c(-c2ccc(O)cc2)coc2cc(O[C@@H]3O[C@H](CO)[C@@H](O)[C@H](O)[C@H]3O)ccc12`, for which the Potency result in [2] and in [5] was “inactive” in each case. Also, the viability in [3] was 119%. For the same molecule, in assay [8], the Potency is 20900 nM (active).

With `OCc1cccc(-c2ccc3ncc(Nc4cccnc4)n3n2)c1`, in [1], the Potency entry was “inactive”.

In the case of `COc1ccc2c(c1)CCc1c(C(=O)Nc3ccc(F)c(Cl)c3)noc1-2`, in assay [1], the Potency result is “inactive”.

As for `CCCN(CCC)S(=O)(=O)c1ccc2c(c1)N(CC(=O)NC(C)c1ccccc1)C(=O)CS2` (configuration not stated), the Potency result in [1] was “inactive”.

On to `O=C(C1CCCN([S+](=O)([O-])c2ccccc2)C1)N1CCC(N2CCOCC2=O)CC1` (configuration not stated), for which the Potency entry in assay [1] is “inactive”.

Take `COc1ccc(CC(=O)NCCNC(=O)c2ccc(-c3cccc(C(F)(F)F)c3)cc2)cc1`: the Potency result in assay [1] is “inactive”.

For the molecule `Cc1c(NC(=O)c2ccc(-c3ccc(F)cc3)o2)cccc1-c1nc2ncccc2o1`, the Potency result in assay [1] is “inactive”.

Turning to `COc1ccc(OC)c(S(=O)(=O)NCC(c2ccc(N(C)C)cc2)N2CCOCC2)c1` (configuration not stated), the Potency entry in assay [1] is “inactive”.

As for `CCC(=O)Nc1cccc(-c2cn3c(C)csc3n2)c1`, the Potency result in assay [1] is “inactive”.

As for `CCOC(=O)c1ccccc1NC(=O)N1CCN(Cc2cc(=O)n3nc(-c4ccccc4)sc3n2)CC1`, the Potency result in [1] is “inactive”.

On to `COc1cc(O)c2c(c1)C1OC1C[C@H](O)[C@H](O)C(=O)/C=C\C[C@H](C)OC2=O` (some centres not stated), for which the Potency result in assay [10] and in assay [11] was “inactive” each time.

`CC(C)c1ccccc1-c1ncc(F)c(NCc2ccc(-c3cccnc3)cc2)n1`: the Potency is 5010 nM (active) in [1], 14100 nM (active) in assay [12] and 8960 nM (active) in [10]. The Potency entry in [13] and in assay [14] was “inactive” in each case.

Consider `COc1cccc(OC2=NS(=O)(=O)c3ccccc32)c1`, for which the Potency result in assay [1], in assay [12], in [13], in assay [10], in assay [14] and in [15] was “inactive” in each case.

For the molecule `Cc1ccc(OCCn2c(CCNC(=O)c3ccccc3C(F)(F)F)nc3ccccc32)cc1`, the Potency result in [1], in assay [12], in assay [13], in assay [10], in assay [14] and in assay [15] was “inactive” each time.

Take `COc1ccc(C2Nc3ccccc3C(=O)N2Cc2ccc(Cl)cc2)cc1COc1ccc(NC(C)=O)cc1` (configuration not stated): the Potency is 3980 nM (active) in [1], 2250 nM (active) in assay [12], 3550 nM (active) in assay [10] and 12700 nM (active) in [14]. Moreover, the Potency entry in assay [13] and in [15] was “inactive” in each case.

In the case of `O=C1NS(=O)(=O)c2cc3c(cc21)C(=O)NS3(=O)=O`, the Potency result in [1], in [12], in assay [13], in [10], in [14] and in [15] was “inactive” each time.

With `Cc1cn([C@H]2C[C@H](N[S+](=O)([O-])Cc3ccc(Cl)cc3)[C@@H](CO)O2)c(=O)[nH]c1=O`, the Potency entry in assay [1], in assay [12], in assay [13], in [10], in [14] and in assay [15] was “inactive” throughout.

As for `Oc1cc(Nc2ccccc2)cc2cccnc12`, the Potency result in assay [1], in assay [12], in assay [13] and in assay [14] was “inactive” each time. In [10], the Potency is 283 nM (active).
